BRCA1 expr up = increases BRCA1 expression; Potency, µM (top dose mostly 46.1 µM), without a hit: at the highest dose activation, usual class: activators; 1.1% of 380,000 active; AID 624202; MCF7-BRCA1-FFLuc reporter, luminescence, 48 h; response scale: scaled: vehicle 0%, 10 µM genistein 100%; note: potency is the fitted concentration of half-maximal effect; nearly all actives have a fitted effect of over 80% in size
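Using MCF7 cells harboring a BRCA1 firefly luciferase reporter, plated 2 h before compound pinning, the screen measured luminescence after 48 h incubation. Responses were normalized to DMSO and 10 microM genistein, then fitted for concentration-effect.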
B2AR arrestin = agonists driving beta-arrestin recruitment to human beta2-adrenergic receptor; beta-arrestin recruitment to beta2AR, cell-based reporter; Potency, µM (doses to about 46.1 µM), for inactives: top-dose activation, usual class: activators; 0.02% of 330,000 active; AID 492947;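 note: potency is the fitted concentration of half-maximal effect; 0% = DMSO controls and full agonism = EC100 isoproterenol or metaproterenol; nearly all actives have a fitted effect of over 65% in size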
PTHR1 ag = activates the human parathyroid hormone receptor PTHR1; Q03431; HEK293 GP2 PTHR1 cells, GloSensor cAMP luminescence, 1 h; Potency, µM (series often up to 115 µM), for inactives: at the top dose activation, hits mostly activators; 0.075% of 410,000 active; AID 743266; note: potency is the fitted concentration of half-maximal effect; nearly all actives have a fitted effect of over 55% in size
Target sequence (Q03431 whole entry, looked up): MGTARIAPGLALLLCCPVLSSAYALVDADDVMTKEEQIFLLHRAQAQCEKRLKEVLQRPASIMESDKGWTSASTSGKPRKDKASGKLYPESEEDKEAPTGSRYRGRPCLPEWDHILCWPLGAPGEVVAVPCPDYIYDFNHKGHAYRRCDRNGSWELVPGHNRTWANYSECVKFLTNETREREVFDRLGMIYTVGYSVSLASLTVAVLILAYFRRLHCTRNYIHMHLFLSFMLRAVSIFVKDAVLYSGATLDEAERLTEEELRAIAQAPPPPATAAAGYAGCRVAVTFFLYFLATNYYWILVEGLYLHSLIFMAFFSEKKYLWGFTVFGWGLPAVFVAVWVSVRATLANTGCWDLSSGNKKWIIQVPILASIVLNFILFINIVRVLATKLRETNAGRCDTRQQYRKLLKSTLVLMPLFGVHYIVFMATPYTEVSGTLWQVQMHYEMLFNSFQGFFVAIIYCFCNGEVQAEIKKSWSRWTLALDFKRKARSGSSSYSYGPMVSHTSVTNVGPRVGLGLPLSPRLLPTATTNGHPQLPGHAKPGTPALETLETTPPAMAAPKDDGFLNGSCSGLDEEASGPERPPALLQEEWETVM
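HEK-293-derived GP2 cells expressing PTHR1 and a GloSensor cAMP reporter, 3,000/well, plated overnight, given luciferin plus IBMX (each 0.5 mM as added) for 1 h at 37 °C, then compound for 1 h at 37 °C. Luminescence was read after 15 min at room temperature.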
DRD3 agonist = activates the human D3 dopamine receptor | AID 652048 | 0.58% of 410,000 active | max activation, % | P35462 | D3R DiscoveRx beta-arrestin cells, luminescence, 90 min; in the data active = max activation above about 30%; note: 0% is about no effect
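Agonist-mode cell screen: cells plated at 1500/well and incubated overnight at 37 °C, then exposed to library compounds for 90 min at 37 °C. Detection reagent was added for 30–60 min at room temperature, and luminescence was read.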
DRD3 antagonist = antagonists of human D3 dopamine receptor; D3R cells, DiscoveRx beta-arrestin luminescence, antagonist mode; stronger effect = lower value; max response, negative = inhibition, %; P35462; 2.5% of 360,000 active; in the data active = max response below about -50%; inconclusive = no clear call, values can overlap the other calls; note: % is set by controls: 0 for no effect and ±100 for the full control effect
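Cells expressing the human receptor were seeded at 1500 cells/well, incubated overnight at 37 degrees C in 5% CO2, then exposed to library compounds with dopamine controls for 90 minutes at 37 degrees C before luminescent detection.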
RGS4 inhibitor = inhibitors of human regulator of G protein signaling 4; P49798; Transcreener GDP fluorescence polarization, RGS4-accelerated GTP hydrolysis; Potency, µM (doses to about 114 µM), inactives show top-dose activity change, negative = inhibition, actives largely listed as inhibitors; 0.039% of 390,000 active; AID 504845; note: potency is the fitted concentration of half-maximal effect; % is set by controls: 0 for no effect and ±100 for the full control effect; nearly all actives have a fitted effect of over 75% in size
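MLSMR compounds (23 nl, pin-transferred) preincubated 10 min at room temperature with a 500nM (2x) first reagent, then RGS4 at 900nM (2x) plus Transcreener GDP mix added; fluorescence polarization (620/688 nm) read before and after 90 min at 30 °C.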
* hit, by the source's call; i = inactive; ? = inconclusive; / = no result shown; [ ] = another dose, or the depositor's remark. A selection: hits, their analogues and other compounds. The true share with any hit is near 3.7%. Unless noted, calls come from the whole dose curve; as a rule, active = well fitted curve in the direction sought with a large enough effect; inconclusive = small, poorly fitted or top-dose-only effect, or another doubt; inactive = no such curve, though single readings can be large; an effect the other way counts as inactive or inconclusive.

SMILES | BRCA1 expr up | B2AR arrestin | PTHR1 ag | DRD3 agonist | DRD3 antagonist | RGS4 inhibitor
C[C@@H]1CN([C@H](C)CO)S(=O)(=O)c2ccc(Br)cc2O[C@@H]1CN(C)Cc1ccc(C(=O)O)cc1 | 4% | / | -10% | -2 | -5 | /
O=C(Nc1ccc(C(=O)OCc2cc(=O)n3c4c(sc3n2)CCCC4)cc1)c1ccccc1 | / | / | -11% | 12 | / | -4%
O=C(COC(=O)c1cc2ccccc2oc1=O)Nc1ccc(F)cc1F | 10µM* | 6% | -13% | 3 | 3 | 13%[11.4 µM]
CC1(C2CC2)NC(=O)N(CC(=O)N2CCN(c3cccc(C(F)(F)F)c3)CC2)C1=O (stereo unspecified) | -29% | 0% | -7% | -1 | 0 | 28%
CCOc1cccc(C(=O)Nc2cccc(-c3nnc(-c4ccccc4)o3)c2)c1 | -5% | 0% | -30%[57.5 µM] | 39* | 51 | -25%
O=C(C1CCCN1S(=O)(=O)c1cccc2cccnc12)N1CCn2c1nc1ccccc12 (stereo unspecified) | -18% | 0% | -15% | -11 | ? | 10%
O=C(Nc1ccc(Br)cc1)Nc1ccccc1F | ? | -1% | 0% | 1 | 6 | 2%
COc1ccc(C(CNC(=O)c2oc3ccccc3c2C)N2CCCCC2)cc1 (stereo unspecified) | / | / | i | -24 | / | 13%
Clc1ccc(OCCCN2CCc3ccccc3C2)c(Br)c1 | -6% | 0% | -54% | -3 | -105* | -1%
OC1(c2cccc(F)c2)CCN(Cc2ccncc2)CC1 | 0% | 0% | i | -7 | -78* | 5%
CCN1C(=NCCc2ccccn2)N[C@@H](c2cccc(C(F)(F)F)c2)C(C(=O)OC)=C1C | -39% | 1% | -2% | -37 | -53* | 6%
COc1ccccc1OCCOCCOc1ccc(C)cc1[N+](=O)[O-] | -12% | 0% | i | 0 | 7 | 15%
Cc1cc(F)ccc1NC(=O)CCS(=O)(=O)c1cc2c3c(c1)CCN3C(=O)CC2 | 0% | / | -12% | 10 | / | -18%
CC(C)NC(=O)c1ccc(CN2CCC(Cc3ccccc3)CC2)cc1 | 0% | 0% | i | -24 | -80* | -4%
CCOc1ccc(CN2C(=O)c3ccccc3C2C(=O)NCCc2ccc(OC)c(OC)c2)cc1 (stereo unspecified) | / | / | i | 13 | / | 8%
COc1ccc(OCC(=O)N2CCN(C(=O)c3ccco3)CC2)cc1 | 0% | 0% | i | -6 | -54* | 2%
O=C(CCC(=O)N1CCOc2ccc(Cl)cc21)NCCCN1CCN(Cc2ccccc2)CC1 | -4% | 0% | i | -13 | -60* | 3%
Clc1ccc(CNCCCSc2ncccn2)cc1 | 9% | 0% | 17% | -20 | -78* | -27%
CCN(Cc1ccc2c(c1)OCO2)C(=O)CSc1nc(C)nc2sc(C)c(C)c12 | -44% | 0% | -32% | 40* | 60 | 27%
CC1(Oc2cccc(F)c2)CCN(Cc2csc3ccccc23)C1 (stereo unspecified) | 7% | / | i | -11 | -106* | /
CC(=O)c1sc2nc(-c3ccc(C)cc3)c3c(c2c1N)CCCC3 | -50% | -1% | i | 52* | 68 | -46%
CCOc1ccc(C(=O)NCC(c2ccc3c(c2)OCO3)N2CCN(c3ccc(F)cc3)CC2)cc1 (stereo unspecified) | / | / | i | -22 | / | 0%
Cc1oc(-c2ccc(Cl)cc2)cc1C(=O)NC1CCN(Cc2ccccc2)CC1 | -56% | 0% | i | -9 | -65* | 14%
Fc1ccccc1N1CCN(CC2CC3C=CC2C3)CC1 (stereo unspecified) | 6% | 0% | -9% | 12 | -71* | 2%
CCSc1nnc(NC(=O)c2ccc3nc[nH]c3c2)s1 | 3.2µM* | 0% | -38% | -11 | -29 | -9%
SMILES | BRCA1 expr up | B2AR arrestin | PTHR1 ag | DRD3 agonist | DRD3 antagonist | RGS4 inhibitor
CCCCCN1C(C(=O)c2ccccc2)=C(NC(=O)c2ccc(OC)cc2)c2ccccc2S1(=O)=O | / | / | -10% | -12 | / | 0%
Cc1ccc2c(c1)c1c(n2CC(O)CNC(C)(C)C)CCCC1 (stereo unspecified) | -40% | 0% | -16% | 8 | 15 | -2%
COc1ccc2cc(S(=O)(=O)c3ccccc3F)c(=O)oc2c1 | / | / | -2% | -9 | / | 13%
O=[N+]([O-])c1ccc2ncnc(N3CCN(Cc4ccc5c(c4)OCO5)CC3)c2c1 | -26% | 0% | -40% | 43* | -17 | 11%
Cc1cc(C)nc(NS(=O)(=O)c2ccc(NC(=O)c3cccc(N4C(=O)CCC4=O)c3)cc2)n1 | -14% | 0% | -23% | -8 | -59* | 12%
COc1ccc(-c2ccc3oc(-c4ccc(OC)cc4)c(C#CCO)c3c2)cc1 | -38% | / | -8% | 58* | 111 | 7%
CC(C)(C)C1C/C(=C/c2ccccn2)C(=O)/C(=C/c2ccccn2)C1 (stereo unspecified) | -90% | 0% | -32% | -9 | -53* | -14%[11.4 µM]
O=C(O)C1CCCCC1C(=O)NCCc1ccccc1 (stereo unspecified) | 3% | -1% | i | 4 | -26 | 10%
CCc1ccc(Oc2cc(C)nc(N)n2)cc1 | 3.2µM* | -1% | -23% | 0 | 27 | -4%
Cn1c(CCCCCN)nc2ccccc21 | 13% | 0% | i | 0 | -64* | 10%
CCOC(=O)c1c(NC(=O)CN2CCN(S(=O)(=O)c3cc(Cl)ccc3Cl)CC2)sc(C(=O)N(C)C)c1C | -63% | / | -21% | 3 | -9 | -3%
CCn1nnc2cc(C(=O)Nc3ccc(C)c(Cl)c3)ccc21 | / | / | -20% | -15 | / | -2%
NS(=O)(=O)c1ccc(N=Nc2c(O)ccc3ccccc23)cc1 | -54% | 0% | -5% | 4 | -2 | -20%
Cc1ccc(OCC(=O)NCCc2c[nH]c3ccccc23)cc1 | -20% | -1% | -1% | 5 | 17 | -18%
Cn1cc(CN2CCc3sccc3C2)c(-c2ccccc2F)n1 | -3% | 0% | i | -19 | -91* | 8%
Cc1ccccc1Cn1nnc2c(=O)[nH]c(C3CCN(C(=O)c4ccccc4)CC3)nc21 | / | / | i | -23 | / | 2%
COc1ccc(C)cc1NC(=O)c1ccc2c(=O)n3c(nc2c1)CCCCC3 | 9% | -1% | -35% | -2 | -2 | 5%[11.4 µM]
C[C@]12CCC(=O)C=C1CC[C@@H]1[C@@H]2[C@@H](O)C[C@@]2(C)[C@H]1CC[C@]2(O)C(=O)COP(=O)(O)O | / | / | / | 2 | / | /
O=C(c1cccc2ccccc12)N1CCC(N2CCN(c3ccccc3)CC2)CC1 | -31% | 0% | -5%[57.5 µM] | 75* | -58* | -2%

Compound activity deposited in PubChem by National Center for Advancing Translational Sciences (NCATS).
